LGR2 antag = Drosophila LGR2 receptor signaling inhibition; HEK293 LGR2, CRE-luciferase, bursicon-stimulated, 4 h; inhibition, % at 9.99 µM; hit rate 0.35% among 380,000;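 active = drop in luminescence signal, shown as inhibition above about 50% in the replicate tests, limit read from the data, passing the limit was not always enough; inconclusive = probably only some replicates passing the limit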;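 note: agonist challenge used bursicon conditioned medium at about half maximal strength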
CF NFkB block = blocks PAF-induced NF-kB reporter in cystic fibrosis cells; AID 588850; inhibition, % at 5 µM; KKLEB NF-kB-GFP reporter, GFP fluorescence overnight; hit rate 0.86% among 360,000;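 active = at least 50% inhibition at 5 µM, scaled per plate between neutral and stimulator controls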;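 note: PAF is a Pseudomonas aeruginosa culture filtrate used as stimulus; plate controls were PAF-stimulated DMSO wells for no effect and unstimulated DMSO wells for full effect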
KKLEB cytotox = reduces viability of KKLEB cystic fibrosis airway cells; KKLEB CF airway cells viability, ATPlite luminescence, overnight; hits give low values; cells stimulated with P. aeruginosa culture filtrate; activity change (cytotoxicity), % at 5 µM; hit rate 0.36% among 360,000; AID 602141;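 active = corrected activity change at or below -50% at 5 µM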
HSP90 inh = blocks HSP90-mediated luciferase refolding in reticulocyte lysate; Rabbit reticulocyte lysate, luciferase refolding luminescence, 3 h; inhibition, % at 5.6 µM; hit rate 0.91% among 290,000;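 active = inhibition above the screen-wide mean plus 3 SD, computed separately per campaign, cut at about 16% in these data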;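 note: 0% = DMSO wells and 100% = 60 µM geldanamycin wells; inhibitors lower the luminescence because luciferase stays unfolded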
Mdm2-MdmX inh = inhibitors of human Mdm2/MdmX interaction; O15151+Q00987; SaOS-2 split-luciferase Mdm2/MdmX complementation, luminescence; inhibition, % at 8 µM; hit rate 3% among 330,000; AID 485346;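 active = inhibition of at least 50% at 8 µM in the primary screen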
Peg3 prom inh = reduces Peg3 promoter-driven luciferase expression in HeLa; HeLa PEG-Prom luciferase reporter, luminescence, overnight; inhibition, % at 20 µM; hit rate 1.7% among 360,000; AID 588405;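 active = inhibition of at least 50% at 20 µM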
Mdm2-MdmX conf = confirmation of human Mdm2/MdmX interaction inhibitors | shares compounds with Mdm2-MdmX inh | Mdm2-MdmX binding, luminescent assay | inhibition, % at 8 µM | hit rate 55% among 10,000; in the data active = inhibition above about 40%
FLuc counter = inhibits full-length luciferase, flagging false Mdm2/MdmX hits | SaOS-2 full-length luciferase counterscreen, luminescence | hit rate 77% among 6,200 | shares compounds with Mdm2-MdmX inh | inhibition, % at 8 µM;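 active = mean inhibition at 8 µM reaching about 37%, which flags the compound as non-specific, limit read from the data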;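 note: p53-null SaOS-2 cells with luciferase driven by a doxycycline-inducible promoter; compound on cells about two nights before reading with doxycycline added after day one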
* hit, by the source's call; ? = inconclusive; nt = no result given. In the library only some 3.6% were active in any assay of this set; here they are far more common.

SMILES	LGR2 antag	CF NFkB block	KKLEB cytotox	HSP90 inh	Mdm2-MdmX inh	Peg3 prom inh	Mdm2-MdmX conf	FLuc counter
COc1ccc(NS(=O)(=O)c2ccc(Cl)s2)cn1	-3	-12	-5	-2	-11	6	nt	nt
C[C@H]1CN([C@@H](C)CO)C(=O)c2cccc(NC(=O)Nc3cccc4ccccc34)c2O[C@H]1CN(C)S(C)(=O)=O	9	nt	nt	nt	nt	nt	nt	nt
O=S1(=O)C=C(Sc2nc3cc(Cl)ccc3o2)c2ccccc21	nt	88*	-100*	-3	97*	102*	96*	51*
COc1ccc(CNC(=O)C/C(C)=N/NC(=O)COc2ccc(C)cc2Br)cc1	12	27	-8	-6	57*	14	9	nt
CCOC(=O)N/N=C\c1ccc([N+](=O)[O-])s1	-3	-2	-10	-1	28	-148	nt	nt
COc1cc(/C=C/c2ccc3cccc(O)c3n2)cc(Br)c1OC	-85	12	8	-4	93*	-175	11	nt
CC(C)NC(=O)Nc1ccc2c(c1)C(=O)N([C@H](C)CO)C[C@H](C)[C@@H](CN(C)C(=O)NC(C)C)OCCCC[C@H](C)O2	-2	nt	nt	nt	nt	nt	nt	nt
C#CCOCCOCCOCCNc1nc(N2CCN(C(=O)CCCCCCCCCCNC(=O)Cn3cc(CCCCCN)nn3)CC2)nc(N2CCN(C(=O)CCCCCCCCCCNC(=O)[C@@H]([C@H](C)O)n3cc(C)nn3)CC2)n1	nt	-2	-3	nt	47	35	nt	nt
CC(=O)N(C)c1ccc(OCC(O)Cn2c3ccc(Cl)cc3c3cc(Cl)ccc32)cc1 (stereo not drawn)	nt	-6	-13	2	82*	61*	45*	54*
FC(F)(F)c1cccc(Sc2nc(-c3ccccc3)nnc2C(F)(F)F)c1	nt	10	-1	1	55*	36	17	nt
CCOc1ccc(-n2c(-c3ccc(OC)cc3)c[n+]3c2CCCCC3)cc1	14	5	-6	-5	56*	10	47*	46*
COc1ccc2ccccc2c1/C=N/NC(=S)Nc1cc(S(=O)(=O)N2CCOCC2)ccc1N1CCOCC1	1	6	1	0	24	17	nt	nt
C=CCNC(=O)c1ccc(CN(c2ccc(OCC)cc2)S(=O)(=O)c2ccc(C)cc2)cc1	19	7	-15	2	50	37	40	50*
Cc1ccc(S(=O)(=O)N(C)C[C@@H]2Oc3ccc(NS(=O)(=O)c4cccs4)cc3CC(=O)N([C@H](C)CO)C[C@H]2C)cc1	-1	nt	nt	nt	nt	nt	nt	nt
O=C(Nc1nc(-c2cccc3ccccc23)cs1)c1ccc2c(c1)S(=O)(=O)c1ccccc1C2=O	-35	2	-9	-3	95*	-97	18	nt
COc1ccc(NS(=O)(=O)c2ccc(N3CCOCC3)c(NC(=O)C(C)C)c2)cc1	-7	-8	16	6	26	17	nt	nt
CCN(CC)C(=O)Oc1ccc2c(=O)c(-c3ccc(OC)cc3)coc2c1	-26	0	9	-4	-13	-304	nt	nt
CCOC(=O)C1=C(O)/C(=C/c2cn(CC(=O)NCC3CCCO3)c3ccccc23)SC1=Nc1ccc(C)cc1 (stereo not drawn)	nt	58*	-56*	2	99*	59*	92*	47*
COc1cccc(-c2ccc3c(c2)[C@@H]2[C@@H](CCN2C(=O)Cc2ccccc2)[C@H](CO)N3)c1	-10	nt	nt	nt	nt	nt	nt	nt
COC(=O)c1ccc(C(=O)OC)c(NC(=O)CSc2nc(-c3ccco3)cc(C(F)(F)F)n2)c1	nt	6	-4	-1	nt	15	nt	nt
CCc1cc2c(=O)n(Cc3ccco3)c(SCc3c(C)noc3C)nc2s1	nt	-73	-28	4	72*	31	66*	48*
N/C(=N\c1nc(CSc2ccccn2)cc(=O)[nH]1)Nc1ccc(Cl)cc1Cl	-24	1	-2	-7	64*	2	2	nt
O=C(NC1CCCCC1)c1n[nH]c2c1CCCCC2	91*	4	-33	nt	71*	56*	69*	65*
Cc1ccc(NC(=O)Nc2ccccc2)cc1[N+](=O)[O-]	-41	9	7	-1	-28	-206	nt	nt
CO[C@@H]1CN(C)C(=O)c2cc(NC(=O)Nc3cccc(Cl)c3)ccc2OC[C@H](C)NC[C@H]1C	7	nt	nt	nt	nt	nt	nt	nt
